The values below come from PubChem BioAssay (NCATS).

Experiment [1] deals with Lysosomal acid glucosylceramidase (Homo sapiens) (UniProt P04062). Nature of the experiment: Glucocerebrosidase-p2 (AID 348; in the data active = potency below about 10 µM; note: potency is the fitted concentration of half-maximal effect). Particulars: purified GBA, blue fluorogenic substrate, 40 min. The procedure, abridged:
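Normal human glucocerebrosidase (0.2 nM) with blue fluorogenic substrate (80 uM final) in citrate/phosphate pH 5.9 with 10mM sodium taurocholate, 0.01% tween-20; 40 min RT, NaOH/glycine stop; fluorescence Ex 365/Em 440; AC50 from a titration from 0.6 nM upwards.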

The nature of experiment [2]: AP1 Signaling Pathway (AID 357). Note: % is set by controls: 0 for no effect and ±100 for the full control effect. The conditions noted are these: ME-180 AP-1-bla reporter, EGF-induced, beta-lactamase ratio, 5 h; at 7.69 µM (top of the series) unless noted. The method, boiled down: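 Cells are seeded overnight, exposed to compound titrations and an EC50 level of EGF for 5 hours at 37 °C, then loaded with CCF4 dye for 2.5 hours. Beta-lactamase activity under the AP-1 element is read as a blue/green ratio.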

For experiment [3], the target named is Cytochrome P450 1A2 (Homo sapiens) (UniProt P05177). The experiment can be described thus: p450-cyp1a2 (AID 410; calls by dose curve; note: potency is the fitted concentration of half-maximal effect;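 for activity change, negative = inhibition: -100% = full effect of reference inhibitor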). Particulars: recombinant CYP1A2, luciferin-ME demethylation, luminescence; series mostly up to 11.4 µM. The method, boiled down: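 O-Demethylation of luciferin 6' methyl ether by human CYP1A2 is monitored as luciferase luminescence. Substrate sits at Km (100uM); enzyme is 20nM. Values are scaled to 57 uM furafylline as maximal inhibition.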
Chain of Cytochrome P450 1A2 (Homo sapiens) (P05177 whole entry, looked up): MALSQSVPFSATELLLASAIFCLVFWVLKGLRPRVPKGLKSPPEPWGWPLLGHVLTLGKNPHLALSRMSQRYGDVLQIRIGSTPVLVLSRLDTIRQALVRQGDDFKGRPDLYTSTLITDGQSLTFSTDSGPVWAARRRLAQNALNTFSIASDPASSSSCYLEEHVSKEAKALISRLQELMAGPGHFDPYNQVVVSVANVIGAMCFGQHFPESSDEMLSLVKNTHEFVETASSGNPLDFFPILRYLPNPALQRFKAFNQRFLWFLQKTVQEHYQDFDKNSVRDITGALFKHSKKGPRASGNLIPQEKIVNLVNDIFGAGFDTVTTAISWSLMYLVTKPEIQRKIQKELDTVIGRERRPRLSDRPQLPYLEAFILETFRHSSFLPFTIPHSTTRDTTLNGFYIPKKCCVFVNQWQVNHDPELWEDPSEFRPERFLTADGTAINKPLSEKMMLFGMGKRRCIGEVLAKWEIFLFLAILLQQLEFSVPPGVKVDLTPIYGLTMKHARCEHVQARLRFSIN

A short description of experiment [4]: NFAT Signaling Pathway (AID 444).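 Note: carbachol stimulus at about its EC50 of 1 µM final; % is set by controls: 0 for no effect and ±100 for the full control effect.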 The conditions noted are these: Jurkat NFAT-bla M1, carbachol, beta-lactamase ratio, 5 h; at 7.69 µM (top of the series) unless noted. The method, boiled down: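 Jurkat cells with NFAT-driven β-lactamase reporter and co-expressed M1 receptor, stimulated with carbachol (final 1 uM, ~EC50), compound titration, 5 h at 37 °C. CCF4 loaded 1 h at RT; 460/530 nm ratio gave %activity and AC50.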

The target of experiment [5] is Glucocorticoid receptor (Homo sapiens) (UniProt P04150). The experiment can be described thus: GR-GFP Redistribution (AID 450;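 active = compounds whose dose series gives a full or clear partial fitted curve of increased nuclear translocation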; note: potency is the fitted concentration of half-maximal effect). The conditions noted are these: U2OS GR-GFP nuclear translocation, laser cytometry, 2 h.
Chain of Glucocorticoid receptor (Homo sapiens) (P04150 whole entry, looked up, the tested form may be a part): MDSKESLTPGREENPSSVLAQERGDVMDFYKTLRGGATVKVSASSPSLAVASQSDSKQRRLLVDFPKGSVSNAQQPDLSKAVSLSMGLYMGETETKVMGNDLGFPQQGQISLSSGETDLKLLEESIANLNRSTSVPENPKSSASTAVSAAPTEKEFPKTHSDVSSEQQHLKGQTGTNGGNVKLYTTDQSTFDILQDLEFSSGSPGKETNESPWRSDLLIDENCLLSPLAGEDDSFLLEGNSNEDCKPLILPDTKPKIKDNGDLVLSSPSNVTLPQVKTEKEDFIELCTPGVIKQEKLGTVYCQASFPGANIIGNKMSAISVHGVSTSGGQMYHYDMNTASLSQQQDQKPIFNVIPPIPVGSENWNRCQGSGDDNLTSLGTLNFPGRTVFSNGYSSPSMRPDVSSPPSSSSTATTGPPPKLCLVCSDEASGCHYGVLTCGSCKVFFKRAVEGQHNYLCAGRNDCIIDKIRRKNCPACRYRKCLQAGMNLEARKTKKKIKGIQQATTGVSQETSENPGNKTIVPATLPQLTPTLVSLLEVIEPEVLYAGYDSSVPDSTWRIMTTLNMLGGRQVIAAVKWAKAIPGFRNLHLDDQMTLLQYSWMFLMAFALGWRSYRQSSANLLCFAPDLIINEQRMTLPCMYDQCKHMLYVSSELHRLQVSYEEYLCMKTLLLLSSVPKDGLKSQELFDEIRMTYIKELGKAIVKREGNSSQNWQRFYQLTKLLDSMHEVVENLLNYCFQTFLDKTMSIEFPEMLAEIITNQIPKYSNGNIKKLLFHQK
Experiment [6] has as its target Mitogen-activated protein kinase 10 (Mus musculus) (UniProt Q61831). The experiment can be described thus: JNK3 AlphaScreen Assay (AID 530).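 Note: kinase came from lysate of stimulated human HepG2 cells; signal reports phosphorylation of biotinylated GST-cJun 1-79 at Ser73 with 10 µM ATP; % is set by controls: 0 for no effect and ±100 for the full control effect.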 Particulars: JNK3 lysate, c-Jun phosphorylation; series mostly up to 57.1 µM. The method, boiled down:
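Activity was read by AlphaScreen after JNK3-containing HepG2 lysate (cytokine pre-activated) phosphorylated biotinylated GST-cJun with 10 uM ATP at room temperature. Phospho-Ser73 cJun antibody with Protein-A acceptor beads provided detection.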
For orientation: Bead proximity is the source of the signal in Alpha formats.

For experiment [7], the target named is 3',5'-cyclic-AMP phosphodiesterase 4B (Homo sapiens) (UniProt Q07343). The experiment can be described thus: qHTS Assay for Inhibitors of PDE-IV (AID 607; active = well fitted activation curve with a large enough effect in the main read-out, with a control signal flat, not every such curve was filed as active; note: % of control where 0% means no effect). Particulars: HEK293 ACTOne CNG channel cells, membrane potential fluorescence; series mostly up to 22.9 µM. The procedure, abridged: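 ACTOne HEK293 cells carry a modified cAMP-gated CNG channel and express endogenous PDE4; plated 1000 cells/well, compounds up to 22.9 uM final. Membrane-potential dye fluorescence (ex 535/em 590) was read; parental cells received 10 uM forskolin + 100 uM RO 20-1724.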
Chain of 3',5'-cyclic-AMP phosphodiesterase 4B (Homo sapiens) (Q07343 whole entry, looked up): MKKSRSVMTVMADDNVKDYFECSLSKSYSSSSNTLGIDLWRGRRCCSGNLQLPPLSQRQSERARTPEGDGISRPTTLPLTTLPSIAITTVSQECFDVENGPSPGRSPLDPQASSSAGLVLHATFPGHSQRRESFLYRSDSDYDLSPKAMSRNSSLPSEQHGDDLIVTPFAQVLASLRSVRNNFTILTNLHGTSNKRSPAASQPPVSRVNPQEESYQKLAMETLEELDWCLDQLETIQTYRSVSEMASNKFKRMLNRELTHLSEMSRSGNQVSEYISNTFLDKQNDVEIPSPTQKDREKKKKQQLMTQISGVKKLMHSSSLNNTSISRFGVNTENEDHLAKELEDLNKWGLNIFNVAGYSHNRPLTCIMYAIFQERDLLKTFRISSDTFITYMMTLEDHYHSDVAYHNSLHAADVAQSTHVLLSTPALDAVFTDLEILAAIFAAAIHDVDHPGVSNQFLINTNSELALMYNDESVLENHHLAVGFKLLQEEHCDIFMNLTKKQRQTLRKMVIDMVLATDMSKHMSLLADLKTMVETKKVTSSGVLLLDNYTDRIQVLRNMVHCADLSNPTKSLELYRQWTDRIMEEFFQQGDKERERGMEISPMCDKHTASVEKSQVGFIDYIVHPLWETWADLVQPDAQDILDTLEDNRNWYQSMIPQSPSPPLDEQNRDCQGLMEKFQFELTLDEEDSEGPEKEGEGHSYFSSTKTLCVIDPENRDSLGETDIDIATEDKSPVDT

Experiment [8] is described as follows: Stat Signaling Pathway (AID 446).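 Note: ME-180 cervical cancer cells given 40 pM IL-6 alongside compound; SIE-controlled beta-lactamase reporter measured as 460/530 nm FRET emission ratio; % is set by controls: 0 for no effect and ±100 for the full control effect.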 The conditions noted are these: ME-180 (cervical carcinoma) SIE beta-lactamase reporter, IL-6 stimulated, 5 h; at 7.69 µM (top of the series) unless noted. The method, boiled down:
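Compound effects on IL-6-induced STAT reporter activity were measured in ME-180 cells. After overnight culture, cells were co-treated with 40 pM IL-6 for 5 hrs before beta-lactamase substrate loading at room temperature.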

In experiment [9] the target is Glucocorticoid receptor (Homo sapiens) (UniProt P04150). The experiment can be described thus: GR-EFC Redistribution (AID 451; calls by dose curve; note: potency is the fitted concentration of half-maximal effect). Particulars: CHO-K1 GR-EFC translocation, beta-gal luminescence, 2 h. The procedure, abridged: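 CHO-K1 cells expressing nuclear EA and GR-ED fragments of b-gal; compounds titrated up to 46 uM final, 2 h at 37 C. GR nuclear translocation read as complemented b-gal luminescence after 1 h RT detection.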

Experiment [10] has as its target Cytochrome P450 2C9 (Homo sapiens) (UniProt P11712). Nature of the experiment: qHTS Assay for Inhibitors and Substrates of Cytochrome P450 2C9 (AID 883; active = well fitted curve in the direction sought with a large enough effect; an effect the other way counts as inactive or inconclusive; note: % is set by controls: 0 for no effect and ±100 for the full control effect; nearly all actives have a fitted effect of over 60% in size). The conditions noted are these: recombinant CYP2C9, luciferin-H luminescence, 60 min; series mostly up to 57.1 µM. The method, boiled down:
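10nM CYP2C9 + 100uM Luciferin-H (=KM), 25mM KPO4; cpd 10 min 37C; NADPH regen, 60 min 37C; stop/detect with P450 Glo-Buffer 20 min; luminescence. Norm. to 57uM sulphaphenazole as full inhibition.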
A general note: Quantitative high-throughput screening tests each substance at several concentrations.

Experiment [11] concerns the target Cytochrome P450 2D6 (Homo sapiens) (UniProt P10635). The experiment can be described thus: qHTS Assay for Inhibitors and Substrates of Cytochrome P450 2D6 (AID 891; active = well fitted curve in the direction sought with a large enough effect; an effect the other way counts as inactive or inconclusive; note: nearly all actives have a fitted effect of over 60% in size; note: potency is the fitted concentration of half-maximal effect). Particulars: recombinant CYP2D6, luciferin-ME EGE luminescence; series mostly up to 11.4 µM. The method, boiled down:
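Luminescent read-out of luciferin formed by 5 nM human CYP2D6 demethylating 30 uM Luciferin-ME EGE (Km level) over 60 min at room temperature after NADPH regeneration addition. Data normalized to full inhibition by 1.43 uM quinidine.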

The target of experiment [12] is Cytochrome P450 2C19 (Homo sapiens) (UniProt P33261). The experiment can be described thus: qHTS Assay for Inhibitors and Substrates of Cytochrome P450 2C19 (AID 899; active = well fitted curve in the direction sought with a large enough effect; an effect the other way counts as inactive or inconclusive; note: nearly all actives have a fitted effect of over 60% in size; note: potency is the fitted concentration of half-maximal effect). The conditions noted are these: recombinant CYP2C19, luciferin-H EGE luminescence; series mostly up to 11.4 µM. The method, boiled down:
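Luminescent read-out of luciferin formed from Luciferin-H EGE (10uM, equal to KM). Enzyme 5nM in 50mM KPO4; compound added, 10 min at 37C, then NADPH regenerating system for 60 min at 37C. Full inhibition defined by 57uM ketoconazole.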

Experiment [13] addresses Cytochrome P450 3A4 (Homo sapiens) (UniProt P08684). The experiment can be described thus: qHTS Assay for Inhibitors and Substrates of Cytochrome P450 3A4 (AID 884; active = well fitted curve in the direction sought with a large enough effect; an effect the other way counts as inactive or inconclusive; note: potency is the fitted concentration of half-maximal effect; nearly all actives have a fitted effect of over 50% in size). The conditions noted are these: recombinant CYP3A4, Luciferin-PPXE luminescence; series mostly up to 57.1 µM. The procedure, abridged: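 Luminescent readout of luciferin produced by CYP3A4 (20 nM) dealkylation of Luciferin-PPXE, 25 uM (its KM). NADPH-driven reaction ran 60 min at RT after 10 min compound preincubation; data scaled to 57 uM ketoconazole as 100% inhibition.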

Experiment [14] shares this target. The experiment can be described thus: qHTS Assay for Activators of Cytochrome P450 3A4 (AID 885; active = well fitted curve in the direction sought with a large enough effect; an effect the other way counts as inactive or inconclusive; note: nearly all actives have a fitted effect of over 65% in size). The conditions noted are these: recombinant CYP3A4, Luciferin-PPXE luminescence, 60 min; series mostly up to 57.1 µM. The method, boiled down: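 CYP3A4 activity: Luciferin-PPXE O-dealkylation, 25uM substrate, 200mM KPO4, RT throughout. Read-out is luciferase luminescence; higher values reflect activation.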

A number with no mark means an inactive call. Records with an inconclusive call do not appear. The source made the active and inactive calls. Unless noted, calls come from the whole dose curve; as a rule, active = well fitted curve in either direction with a large enough effect (not every such curve was filed as active); inconclusive = small, poorly fitted or top-dose-only effect, or another doubt; inactive = flat fitted curve, though single readings scatter.

Chain of Cytochrome P450 3A4 (Homo sapiens) (P08684 whole entry, looked up): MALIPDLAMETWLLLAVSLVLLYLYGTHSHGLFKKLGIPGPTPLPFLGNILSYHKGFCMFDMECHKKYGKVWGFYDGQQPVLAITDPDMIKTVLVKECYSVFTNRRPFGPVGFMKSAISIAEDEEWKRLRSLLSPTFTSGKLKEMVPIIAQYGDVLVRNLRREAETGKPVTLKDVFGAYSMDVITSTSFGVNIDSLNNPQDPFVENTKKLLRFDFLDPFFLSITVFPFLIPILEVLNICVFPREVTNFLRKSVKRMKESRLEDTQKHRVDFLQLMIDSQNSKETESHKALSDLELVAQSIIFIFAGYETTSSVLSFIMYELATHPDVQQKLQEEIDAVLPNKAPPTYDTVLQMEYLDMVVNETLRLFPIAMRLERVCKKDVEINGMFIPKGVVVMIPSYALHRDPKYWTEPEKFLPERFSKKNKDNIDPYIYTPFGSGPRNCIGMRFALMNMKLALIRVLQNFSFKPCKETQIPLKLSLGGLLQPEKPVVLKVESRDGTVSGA
Chain of Lysosomal acid glucosylceramidase (Homo sapiens) (P04062 whole entry, looked up): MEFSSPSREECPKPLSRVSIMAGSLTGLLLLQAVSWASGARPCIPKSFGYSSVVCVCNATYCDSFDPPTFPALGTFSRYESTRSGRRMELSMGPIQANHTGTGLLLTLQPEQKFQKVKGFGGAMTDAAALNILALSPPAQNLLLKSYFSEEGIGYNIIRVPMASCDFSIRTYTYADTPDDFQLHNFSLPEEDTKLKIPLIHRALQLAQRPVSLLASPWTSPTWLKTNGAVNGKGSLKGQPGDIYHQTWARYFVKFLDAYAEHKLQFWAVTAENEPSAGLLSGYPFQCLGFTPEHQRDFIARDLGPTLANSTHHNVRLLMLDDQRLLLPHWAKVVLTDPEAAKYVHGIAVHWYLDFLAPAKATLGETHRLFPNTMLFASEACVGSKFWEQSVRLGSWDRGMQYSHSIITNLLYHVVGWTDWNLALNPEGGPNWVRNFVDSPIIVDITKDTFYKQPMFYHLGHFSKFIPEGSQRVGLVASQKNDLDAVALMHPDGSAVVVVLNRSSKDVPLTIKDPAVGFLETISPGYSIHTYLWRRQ
Chain of Cytochrome P450 2C19 (Homo sapiens) (P33261 whole entry, looked up): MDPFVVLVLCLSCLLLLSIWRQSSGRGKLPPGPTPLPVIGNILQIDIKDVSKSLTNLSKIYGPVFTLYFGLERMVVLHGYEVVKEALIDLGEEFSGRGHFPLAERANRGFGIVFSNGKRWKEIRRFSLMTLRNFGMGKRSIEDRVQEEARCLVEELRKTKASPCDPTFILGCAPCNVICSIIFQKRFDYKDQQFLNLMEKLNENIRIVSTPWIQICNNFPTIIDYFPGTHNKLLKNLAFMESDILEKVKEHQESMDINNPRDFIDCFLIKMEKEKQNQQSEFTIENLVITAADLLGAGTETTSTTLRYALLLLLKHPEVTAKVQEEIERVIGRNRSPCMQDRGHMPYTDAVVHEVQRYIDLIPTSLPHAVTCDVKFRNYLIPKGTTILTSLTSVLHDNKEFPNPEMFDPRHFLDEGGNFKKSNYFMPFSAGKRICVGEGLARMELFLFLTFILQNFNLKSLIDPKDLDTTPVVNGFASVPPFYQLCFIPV
Chain of Cytochrome P450 2D6 (Homo sapiens) (P10635 whole entry, looked up): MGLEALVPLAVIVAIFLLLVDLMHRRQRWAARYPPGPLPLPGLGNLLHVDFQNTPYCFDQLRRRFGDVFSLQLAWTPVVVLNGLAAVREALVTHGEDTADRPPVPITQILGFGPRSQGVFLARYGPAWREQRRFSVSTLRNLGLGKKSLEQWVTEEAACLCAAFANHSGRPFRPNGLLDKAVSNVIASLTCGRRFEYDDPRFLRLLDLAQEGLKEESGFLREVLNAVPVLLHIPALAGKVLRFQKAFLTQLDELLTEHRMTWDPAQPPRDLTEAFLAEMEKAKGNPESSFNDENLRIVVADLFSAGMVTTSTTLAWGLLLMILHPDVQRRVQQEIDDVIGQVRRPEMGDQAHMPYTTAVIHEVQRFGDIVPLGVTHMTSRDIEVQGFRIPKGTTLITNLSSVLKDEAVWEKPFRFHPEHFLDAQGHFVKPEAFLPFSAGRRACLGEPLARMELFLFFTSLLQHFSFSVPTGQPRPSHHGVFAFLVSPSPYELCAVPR
Chain of Cytochrome P450 2C9 (Homo sapiens) (P11712 whole entry, looked up): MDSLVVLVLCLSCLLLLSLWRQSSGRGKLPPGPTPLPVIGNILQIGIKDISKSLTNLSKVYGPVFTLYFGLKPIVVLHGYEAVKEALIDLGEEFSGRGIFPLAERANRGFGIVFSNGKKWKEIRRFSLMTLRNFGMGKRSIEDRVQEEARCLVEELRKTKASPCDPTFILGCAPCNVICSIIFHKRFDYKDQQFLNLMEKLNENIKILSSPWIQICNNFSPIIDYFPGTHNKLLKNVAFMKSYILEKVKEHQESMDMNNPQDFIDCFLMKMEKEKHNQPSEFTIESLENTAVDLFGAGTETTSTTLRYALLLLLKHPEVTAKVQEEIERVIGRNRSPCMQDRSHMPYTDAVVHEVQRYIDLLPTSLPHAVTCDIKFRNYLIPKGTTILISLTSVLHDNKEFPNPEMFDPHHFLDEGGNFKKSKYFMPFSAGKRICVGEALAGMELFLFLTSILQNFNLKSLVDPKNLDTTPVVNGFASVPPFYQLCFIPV

Regarding `COc1cc2c3cc1Oc1c(O)c(OC)cc4c1[C@@H](Cc1ccc(cc1)Oc1cc(ccc1O)C[C@H]3N(C)CC2)N(C)CC4`, the values for the Potency in [1] and in experiment [5] were > 11.4 µM and > 46 µM, respectively. Moreover, the activity change, negative = inhibition was 5.28% in experiment [2], -11.5% in experiment [4] and 4.78% [at 11.4 µM] in experiment [6]. For the same molecule, the Potency result in experiment [3] is “inactive”. The result in experiment [7] was inactive.

In the case of `CN[C@H]1[C@H](C)O[C@@H](O[C@@H]2C/C=C(/C)C/C(C)=C\C=C/CC[C@@H](C)CNC(=O)/C=C\C=C/[C@H]2C)C[C@@H]1O`, the Potency in experiment [1] is > 11.4 µM; in experiment [5], > 46 µM; in experiment [9], > 9.22 µM. Besides, the activity change, negative = inhibition in experiment [2] was -6.3%; in [6], 1.47% [at 11.4 µM]; in experiment [10] it was -5.72% [at 11.4 µM]. Further, the Potency entry in experiment [3], in [11] and in [12] was “inactive” in each case. The activity, negative = inhibition in experiment [8] is -1.24%. Further, the molecule was called inactive in [7].

With `COc1ccc(C(=O)O[C@H]2CC[C@@]3(C)[C@H]4CC[C@H]5[C@]3(C[C@]3(O)[C@H]6CN7C[C@H](C)CC[C@H]7[C@](C)(O)[C@]6(O)[C@H](O)C[C@]53O)O[C@]24O)cc1OC`, the Potency in experiment [1] is > 11.4 µM; in experiment [5] it was > 46 µM. Further, the activity change, negative = inhibition in [2] is 1.14%; in experiment [3], -20.9% [at 2.29 µM]; in experiment [4] it was -1.26%; in experiment [6], -0.646% [at 11.4 µM]. Further, the activity, negative = inhibition in [8] is -2.58%. In experiment [7], the result was inactive. The Potency entry in experiment [12] was “inactive”.

For the molecule `CC(C)=C[C@H]1[C@@H](C(=O)OCc2cc3c(cc2Cl)OCO3)C1(C)C`, the Potency in [1] is > 11.4 µM; in [3], 0.794 µM (active); in experiment [5], > 46 µM; in experiment [9], > 9.22 µM; in experiment [13] it was 0.316 µM (active); in experiment [12], 1.58 µM (active). Moreover, the activity change, negative = inhibition in [2] was -2.25%. Besides, the activity, negative = inhibition in [8] is 0.513%. Moreover, the molecule was called inactive in experiment [7]. In addition, the activity change, positive = activation in experiment [14] is -75% [at 11.4 µM].

On to `O[C@H](CN1CC1)[C@@H](O)CN1CC1`, for which the values for the Potency in experiment [1] and in experiment [5] were > 11.4 µM and > 46 µM, respectively. Further, the activity change, negative = inhibition in [2] was 10.5%; in experiment [6] it was 2.9% [at 11.4 µM]. Also, the Potency entry in experiment [3] is “inactive”. For the same molecule, the activity, negative = inhibition in experiment [8] is 2.88%. The call in experiment [7] was inactive.

With `CCOC(=O)c1ccc2[nH]c(-c3ccc(S(=O)(=O)F)cc3)cc(=O)c2c1`, the Potency in experiment [1] was > 11.4 µM; in [5], > 46 µM; in experiment [9] it was > 9.22 µM. The activity change, negative = inhibition in experiment [2] was -7.65%; in [4], 25.8%; in [6] it was 3.3% [at 11.4 µM]. Also, the activity, negative = inhibition in [8] was -0.749%. In [7], the molecule was called inactive.

For the molecule `CCNC(C)(C)[C@@H](SS)c1ccc(Br)cc1`, the Potency in [1] is > 11.4 µM; in [5], > 46 µM; in [9], > 9.22 µM; in [11], 2 µM (active). In addition, the activity change, negative = inhibition was 5.96% in experiment [2], 11.8% in experiment [4] and -0.59% [at 11.4 µM] in [6]. Further, the activity, negative = inhibition in [8] is -1.19%. In addition, the outcome in [7] was inactive. In addition, the activity change, positive = activation in experiment [14] was -31.2% [at 11.4 µM].
